Consider 99 compounds from PubChem BioAssay AID492992 (Johns Hopkins Ion Channel Center, 2010).

Broadly, the inhibition is the percentage by which the read-out fell short of the control.

Screen size: about 4,900 compounds; about 2,100 (43%) were called active.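 How the source made its calls: active means thallium signal inhibited by more than 5 SD of the compound-free buffer control wells, on both duplicate plates; inactive means the rest.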 The set was probably picked from earlier hits. These entries were drawn from the full list.

This test deals with Potassium channel subfamily K member 9 (Homo sapiens) (UniProt Q9NPC2). Put plainly: blockers of human TASK-3 (KCNK9) channel – HEK293 cells, thallium flux, duplicate, confirmation (AID 492992).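 On inhibition: 0% = assay buffer control wells without compound.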 Particulars: FluxOR thallium flux fluorescence, at 10 µM; hits give high values.
Chain of Potassium channel subfamily K member 9 (Homo sapiens) (Q9NPC2 whole entry, looked up): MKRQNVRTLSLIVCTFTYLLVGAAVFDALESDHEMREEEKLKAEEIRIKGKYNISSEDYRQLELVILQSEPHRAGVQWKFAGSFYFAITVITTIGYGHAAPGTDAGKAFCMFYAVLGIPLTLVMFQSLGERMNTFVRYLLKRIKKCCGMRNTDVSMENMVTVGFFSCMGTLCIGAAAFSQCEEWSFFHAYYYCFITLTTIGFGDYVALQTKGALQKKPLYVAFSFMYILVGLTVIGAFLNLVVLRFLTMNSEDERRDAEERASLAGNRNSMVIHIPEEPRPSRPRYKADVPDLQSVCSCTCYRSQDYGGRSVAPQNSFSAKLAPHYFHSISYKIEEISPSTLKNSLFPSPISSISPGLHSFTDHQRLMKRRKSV
Regarding `COC(=O)c1cccc(C(=O)N2CCCC(Nc3ccc4c(c3)OCCO4)C2)c1` (centres undefined), the inhibition result is “inactive”.
As for `CN(CCOc1ccccc1)C(=O)c1cc(COc2c(F)cccc2F)on1`, the inhibition entry is “inactive”.
As for `Cc1cc2ccccn2c1C(=O)c1cccc(F)c1`, the inhibition entry was “inactive”.
As for `CCCCCCCCCCOC(=O)Cn1c(COc2cccc(OC)c2)[n+](C)c2ccccc21`, the figure is 67% (active).
`Cc1ccc(N2CCN(S(=O)(=O)c3ccc(F)cc3)CC2)c(C)c1`: the inhibition result is “inactive”.
With `Cc1ccc(C2=NN(C)c3nc4ccccc4n3C2)cc1`, the inhibition entry is “inactive”.
Regarding `CN(CCC(=O)Nc1cc(S(=O)(=O)N(C)C)ccc1Cl)CC(=O)Nc1ccc(F)cc1`, the inhibition was 51.5% (active).
Regarding `COc1cccc(-c2cnc(OC(C)(C)C)nc2OC(C)(C)C)c1`, the inhibition entry was “inactive”.
As for `CC(C)(C)SCCSC1=CC(=O)CC(c2ccccc2)C1` (centres undefined), the entry is “inactive”; as for `COc1ccc(-c2n[nH]c3c2CN(C(=O)c2ccc(F)cc2)CC3)cc1`, “inactive”; as for `CCCC(=O)n1nc(NCc2ccc(OC)cc2)nc1NCc1ccc(OC)cc1`, “inactive”.
Turning to `COCCN(C(=S)Nc1cccc(Cl)c1C)C(C)c1ccco1` (centres undefined), the inhibition result is “inactive”.
Take `Cc1ncoc1C(=O)N1CCCC(C(=O)c2ccc3c4c(cccc24)CC3)C1` (centres undefined): the inhibition entry was “inactive”.
Take `Clc1ccc(Cl)c(Oc2ccc(Oc3nc(Cl)ccc3Cl)cc2)n1`: the inhibition result was “inactive”.
Next, `CCC1(C)Cc2c(sc3[nH]c(=S)n(Cc4ccccc4)c(=O)c23)CO1` (centres undefined): “inactive”.
Turning to `Cc1ccccc1N1CCN(Cc2nc(Cc3ccccc3F)no2)CC1`, the inhibition result was “inactive”.
Take `Cc1c(C(=O)Nc2ccccn2)oc2ccc(Br)cc12`: the inhibition was 36% (active).
On to `O=C(NC1Cc2ccccc2C1)c1cc(COc2cccc(C(F)(F)F)c2)on1`, for which the inhibition result was “inactive”.
For `O=c1cc(CN2CCN(c3cccc(Cl)c3)CC2)c2cc3c(cc2o1)CCCC3`, the inhibition result is “inactive”.
As to `Cc1cccc(C(=O)Nc2ccccc2N2CCN(c3ccc(F)cc3)CC2)c1`, the inhibition was 40% (active).
On to `COc1cccc(COc2ccc(N(C)S(=O)(=O)c3ccccc3)cc2)c1`, for which the inhibition was 50% (active).
`COc1ccc([N+](=O)[O-])cc1-c1nc2ccccc2nc1-c1ccccc1`: the inhibition result was “inactive”.
In the case of `COc1ccc(CCNc2ncnc3c2nnn3Cc2ccccc2)cc1`, the inhibition result is “inactive”.
With `O=C(Nn1c(SCc2ccc([N+](=O)[O-])cc2)nc2ccccc2c1=O)c1ccc(F)cc1`, the inhibition is 65% (active).
Regarding `O=C1CC(c2ccccc2)=NN1c1ccc([N+](=O)[O-])cc1`, the inhibition result is “inactive”.
Next, `Cc1ccc(-c2csc(NCCc3nc4cc(Cl)c(Cl)cc4n3CCOCCO)n2)cc1`: 54% (active); `CCCCCCCCCCOC(=O)Cn1c(COc2ccc(C)cc2)[n+](C)c2ccccc21`: 65% (active).
As for `O=C(CC(NC(=O)c1ccccc1)c1ccccc1)Nc1ccc(F)c(F)c1` (centres undefined), the entry is “inactive”.
Turning to `Cc1[nH][nH]c(=O)c1C(c1ccc(-c2ccc(Cl)cc2)o1)c1c(C)[nH][nH]c1=O`, the inhibition result is “inactive”.
Regarding `COc1cc(Cl)ccc1OCc1cc(C(=O)N2CC[C@@H]3CCCC[C@H]3C2)no1`, the inhibition entry is “inactive”.
Turning to `COc1cccc(-c2cc3nc4c(c(N5CCC6(CC5)OCCO6)n3n2)CCCC4)c1`, the inhibition entry was “inactive”.
Next, `C[C@@]12C(=O)N(c3cccc(Br)c3)C(=O)N1[C@H](c1ccc(Cl)cc1)[C@@H]1C(=O)N(C3CCCCC3)C(=O)[C@@H]12`: “inactive”; `O=C(Nc1ccc(Oc2ccccc2)cc1)c1ccco1`: 50.5% (active).
`CC1=NN(c2cccc(Cl)c2)C(=O)C12CC(C)=C(C)CS2` (centres undefined): the inhibition is 45.5% (active).
For `Cc1ccc(OS(=O)(=O)c2ccc(-c3csc(C)n3)s2)c(C)c1`, the inhibition entry was “inactive”.
For the compound `COC(=O)Cn1cnc2scc(-c3ccc(C)c(C)c3)c2c1=O`, the inhibition entry is “inactive”.
Consider `CCC(C)(C)n1nnnc1C(c1cccs1)N1CCN(c2nc3ccccc3s2)CC1` (centres undefined), for which the inhibition was 39% (active).
With `O=C(OCC(=O)N(CCc1ccccc1)Cc1ccccc1)c1ccccc1[N+](=O)[O-]`, the inhibition was 58.5% (active).
With `O=S(=O)(Nc1cccc(Oc2ccc(Cl)cc2)n1)c1ccc(F)cc1`, the inhibition entry is “inactive”.
`COc1ccc(C(=O)C2CCCN(Cc3ccc4nonc4c3)C2)c(C)c1` (centres undefined): the inhibition entry is “inactive”.
Turning to `Cc1nn(CC(=O)Nc2nc3ccccc3s2)c(C)c1[N+](=O)[O-]`, the inhibition was 48% (active).
With `COc1ccc(Nc2ncnc3sc(-c4ccccc4)cc23)c(OC)c1`, the inhibition is 33.5% (active).
As for `Cc1[nH]c2ccccc2c1CCN(Cc1cccs1)C(=S)NC(C)(C)C`, the entry is “inactive”.
As for `Cc1ccnc(N2CCN(C(=O)CSc3nc4ccccc4nc3N3CCCCC3)CC2)c1`, the entry is “inactive”.
As to `COc1cccc(-c2nn(C)c3sc(C(=O)N4CCN(c5ccccc5)CC4)cc23)c1`, the inhibition result is “inactive”.
Take `Clc1ccc(COn2c(-c3ccc(Cl)cc3Cl)nc3ncccc32)cc1`: the inhibition was 41% (active).
Turning to `Cc1cccc2cc(CN(Cc3nnnn3Cc3ccccc3)C3CCCC3)c(=O)[nH]c12`, the inhibition is 27% (active).
`O=C(Nc1ccccc1[N+](=O)[O-])C1C(c2ccccc2)=C1c1ccccc1`: the inhibition was 40% (active).
As for `COC(=O)c1sc(-c2ccc(C(C)(C)C)cc2)cc1NC(=O)/C=C/C(=O)O`, the entry is “inactive”; as for `Cc1ccc(S(=O)(=O)N2CCN(C(=O)COC(=O)c3c(C)cc(C)cc3C)CC2)c(C)c1`, “inactive”; as for `CCCN1C(=O)C(Cc2nc3ccccc3c(=O)n2-c2ccccc2)c2cc(C)ccc21` (centres undefined), 47% (active).
Turning to `CN(C)c1ccc(C(CNC(=O)c2ccc(F)cc2)c2c[nH]c3ccccc23)cc1` (centres undefined), the inhibition entry is “inactive”.
With `N#Cc1nc(Cc2cccc3ccccc23)oc1NCc1ccc2c(c1)OCO2`, the inhibition is 45% (active).
Turning to `COc1ccc(/C=C2\CCc3ccccc3C2=O)c(OC)c1OC`, the inhibition result was “inactive”.
As for `O=C(Nc1ccc(Cl)c(Cl)c1)N1CC=C(c2ccccc2)CC1`, the figure is 30% (active); as for `COc1cc(Cl)c(C)cc1NC(=O)CSc1nnc(-c2ccco2)n1CC(C)C`, 41.5% (active); as for `CCOc1ccc(CN(Cc2ccco2)C(c2cccs2)c2nnnn2C(C)(C)C)cc1` (centres undefined), 60.5% (active).
Next, `COc1ccccc1C(c1nnnn1C(C)(C)C)N1CCN(Cc2ccccc2)CC1` (centres undefined): 76% (active); `CCOc1ccccc1NC(=O)C12CC3CC(C1)CC(c1ccc(C)cc1)(C3)C2`: “inactive”.
As for `COC(=O)c1cc(NC2c3ccccc3C(=O)N2c2ccc(Cl)cn2)cc(C(=O)OC)c1` (centres undefined), the inhibition was 29.5% (active).
Next, `CC1CCN(C(=O)c2ccc(CSc3ccc(Cl)cc3)cc2)CC1`: “inactive”.
For the compound `Cc1ccc(CN(N=Nc2nonc2N)c2nonc2N)c(C)c1`, the inhibition is 68.5% (active).
As for `CCc1nnc(NS(=O)(=O)c2ccc(NC(=S)NC(=O)/C=C/c3cccs3)cc2)s1`, the entry is “inactive”.
Regarding `O=[N+]([O-])/C=C/c1ccc2c(ccn2Cc2ccccc2)c1`, the inhibition entry is “inactive”.
Next, `COc1cccc(COC(=O)C2CCN(S(=O)(=O)c3ccc(Cl)cc3)CC2)c1OC`: “inactive”; `O=C1c2ccccc2C2=Nc3ccccc3SC(c3ccccc3F)C12` (centres undefined): 50% (active); `COc1ccc(C(CCN(Cc2ccc(OC)c(OC)c2)C(=O)CCl)c2ccccc2)cc1` (centres undefined): 36% (active).
Next, `Cc1cc(Oc2ccc(Cl)cc2)nc(SCC(=O)c2ccccc2)n1`: 34% (active); `FC(F)(F)c1cc(-c2ccco2)nc(NCc2ccc(Cl)cc2)n1`: “inactive”.
Consider `CCCOc1ccc2c3c(c(=O)oc2c1OCCC)CCC3`, for which the inhibition was 66.5% (active).
Consider `COc1ccc(CCNC(=O)c2ccccc2OCc2ccccc2)cc1`, for which the inhibition was 64% (active).
`O=C(NCc1ccco1)c1ccc(NS(=O)(=O)c2cccc([N+](=O)[O-])c2)cc1`: the inhibition entry is “inactive”.
Turning to `CCCCCCCCn1c2c(c(=N)c3c1CCC3)CCCC2`, the inhibition is 62.5% (active).
Take `COc1cccc(CN(C)C(=O)CC23CC4CC(CC(C4)C2)C3)c1OC`: the inhibition entry is “inactive”.
With `CCC1=NN(C(=O)Cc2ccc([N+](=O)[O-])cc2)C(O)(c2ccc(Br)cc2)C1` (centres undefined), the inhibition was 65% (active).
For the compound `Cc1nc(N2CCN(c3ccccn3)CC2)c2c(C)c(C(=O)Nc3ccc(F)c(Cl)c3)sc2n1`, the inhibition was 48.5% (active).
For `O=C(Cn1cc(C(=O)c2cccs2)c2ccccc21)NCc1cccs1`, the inhibition was 39% (active).
For `CCOC(=O)N1CCN(C(=O)COc2ccc3oc4c(c3c2)CCCC4)CC1`, the inhibition entry was “inactive”.
With `Brc1ccc(C2CC(c3ccccc3)=Nc3ccccc3N2)cc1` (centres undefined), the inhibition was 61.5% (active).
As for `Cc1ccc(C2=Nc3c(ccc4ccccc34)C(c3ccncc3)=NN2)cc1`, the inhibition is 68.5% (active).
As to `O=C(N/N=C/c1ccccn1)c1cccc(NC(=O)c2ccc(Cl)cc2)c1`, the inhibition is 48% (active).
As for `CCOC(=O)Cc1cc(=O)[nH]c(=O)[nH]1`, the inhibition is 25% (active).
As for `COc1ccccc1NC(=O)CSc1nc2sc(C)c(C)c2c(=O)n1Cc1ccco1`, the inhibition is 48.5% (active).
As for `O=C(COC(=O)c1c2c(nc3ccccc13)CCCC2)c1ccc(Br)s1`, the entry is “inactive”.
On to `CCN(CC)S(=O)(=O)c1ccc(N(C)Cc2ccc(C(F)(F)F)cc2)nc1`, for which the inhibition entry is “inactive”.
Regarding `O=C(NC(=S)Nc1ccccc1C(=O)O)c1ccc(-c2ccc(Br)cc2)o1`, the inhibition result is “inactive”.
In the case of `CCOC(=O)CSc1nc2c(sc(=S)n2CCc2ccccc2)c(=O)n1Cc1ccco1`, the inhibition is 29.5% (active).
For the compound `CC1(C)CC(=O)CC2(C1)NCC(c1ccccc1Cl)c1c2[nH]c2ccccc12` (centres undefined), the inhibition was 66.5% (active).
In the case of `CCc1ccccc1NC(=O)/C(=C/c1ccccc1)c1ccccc1`, the inhibition is 37.5% (active).
For `Cc1csc(Nc2ccc(Cl)cc2)[n+]1-c1ccc(Cl)cc1`, the inhibition entry is “inactive”.
For the compound `O=C(Nc1nnc(SCc2ccc(Cl)cc2Cl)s1)C1COc2ccccc2O1` (centres undefined), the inhibition entry was “inactive”.
Next, `COc1ccc(C(=O)Nc2ccccc2C(=O)N/N=C/c2ccccc2OC)cc1`: 36.5% (active).
Turning to `CCOc1ccc(C2c3[nH]c4ccccc4c3CCN2Cc2cccn2-c2ncccn2)cc1` (centres undefined), the inhibition is 35% (active).
As for `CCc1cccc(C)c1N(C(=O)Cn1c(CO)nc2ccccc21)C(C)COC` (centres undefined), the figure is 37.5% (active).
Next, `O=C1N=C2SCCN2/C1=C\c1c(Cl)cccc1Cl`: “inactive”.
As for `CCCCn1ccnc1C(=O)c1cccc(S(=O)(=O)N2c3ccccc3CC2C)c1` (centres undefined), the figure is 62% (active); as for `O=C(Nc1ccc2c(c1)CCC2)c1cccc(S(=O)(=O)Nc2ccccc2Cl)c1`, “inactive”.
Take `COc1ccc(NC(=O)CN(C)CC(=O)Nc2cccc(C(F)(F)F)c2)cc1`: the inhibition was 44.5% (active).
As for `Cc1ccc(C)c(NC(=S)NNC(=S)Nc2ccc(C(C)C)cc2)c1`, the inhibition result is “inactive”.
